High-throughput results from PubChem BioAssay.
CHRM4 PAM = human M4 muscarinic receptor positive allosteric modulators, primary screen, CHO-K1 cells, Fluo-8 calcium fluorescence; CHO-K1 hM4/Gqi5, ACh EC20; 0% = ACh EC20, 100% = maximal ACh; activation, % at 3 µM; 0.4% of 360,000 active;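 active = activation above its plate's cutoff, the mean activation of sample wells plus 3 SD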
Target sequence (P08173 whole entry, looked up): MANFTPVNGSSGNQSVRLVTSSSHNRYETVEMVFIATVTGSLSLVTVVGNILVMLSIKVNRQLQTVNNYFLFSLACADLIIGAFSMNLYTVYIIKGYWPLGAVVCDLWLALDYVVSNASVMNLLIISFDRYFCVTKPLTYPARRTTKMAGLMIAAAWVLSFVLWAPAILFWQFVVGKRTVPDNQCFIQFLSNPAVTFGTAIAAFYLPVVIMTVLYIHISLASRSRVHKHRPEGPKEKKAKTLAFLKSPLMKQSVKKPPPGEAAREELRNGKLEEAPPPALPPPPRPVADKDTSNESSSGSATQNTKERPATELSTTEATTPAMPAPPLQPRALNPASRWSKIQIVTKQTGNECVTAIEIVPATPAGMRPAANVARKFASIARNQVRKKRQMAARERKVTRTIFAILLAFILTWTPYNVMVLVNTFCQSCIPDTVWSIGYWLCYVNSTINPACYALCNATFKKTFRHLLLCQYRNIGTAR
CHO-K1 Ca antag = counter-screen for M1 antagonists: effect in parental CHO-K1 cells; ATP-induced calcium, Fluo-8 fluorescence; inhibition, % at 3 µM; 0.6% of 360,000 active;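 active = inhibition above a per-plate cutoff, the plate's mean sample inhibition plus 3 SD, cut at about 24% in these data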;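 note: 0% = DMSO plus EC80 ATP and 100% = DMSO alone without ATP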
M1 ag parental = counter-screen for M1 agonists: effect in parental CHO-K1 cells; Fluo-8 calcium fluorescence; scaled to maximal ATP response, vehicle zero; 0.48% of 360,000 active; AID 602248, 2012; activation, % at 3 µM; in the data active = activation above about 15%;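 note: untransfected CHO-K1 host cells lacking M1 receptor as counterscreen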
CHRM4 agonist = human M4 muscarinic receptor agonists, primary screen, CHO-K1 cells, Fluo-8 calcium fluorescence | Muscarinic acetylcholine receptor M4 (Homo sapiens), P08173 | CHO-K1 hM4/Gqi5; vehicle 0%, full acetylcholine response 100% | activation, % at 3 µM | 0.14% of 360,000 active | AID 624127, 2012;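 active = activation above the run mean over all test wells plus 3 SD, cut at about 32% in these data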;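 note: peak over basal fluorescence ratio per well then scaled between controls; 0% = DMSO wells and 100% = acetylcholine at EC100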
CHRM4 antagonist = human M4 muscarinic receptor antagonists, primary screen, CHO cells, Fluo-8 calcium fluorescence; Muscarinic acetylcholine receptor M4 (Homo sapiens), P08173; AID 624125, 2012; inhibition, % at 3 µM; CHO-hM4 cells, ACh EC80; 0.73% of 360,000 active;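 active = inhibition above its plate's cutoff, the mean inhibition of sample wells plus 3 SD, cut at about 27% in these data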;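 note: 0% = acetylcholine EC80 with DMSO and 100% = DMSO without agonist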
M1 PAM parental = nonselective calcium activators in parental CHO-K1 cells, primary screen, counter-screen for M1 PAM project, cell-based, Fluo-8 calcium fluorescence, full deck, 1536-well | ATP EC20; 0% at ATP EC20, 100% at ATP max | activation, % at 3 µM | 0.02% of 360,000 active;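 active = activation above the run cutoff, the mean activation of all test compounds plus 3 SD, cut at about 40% in these data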;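 note: peak over basal fluorescence ratio in a 140 s read after ATP addition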
* marks the source's active call; other numbers are inactive results. Most compounds without a hit are left out; they make up all but 2% or so of the library.

SMILES | CHRM4 PAM | CHO-K1 Ca antag | M1 ag parental | CHRM4 agonist | CHRM4 antagonist | M1 PAM parental
CCc1nc2ccc(C(=O)NCCCn3ccnc3)cn2c1N(C)CCCc1ccccc1 | -10 | -1 | 2 | 5 | 27* | 15
Cc1cc(C(=O)N2CCCC(Nc3ccc(C(C)C)cc3)C2)nn1C (stereo not drawn) | 5 | 3 | 0 | 0 | 1 | -15
COC(=O)c1ccc(OCC2c3cc(OC)c(OC)cc3CCN2C(=O)c2ccco2)cc1 (stereo not drawn) | -14 | -8 | 7 | 21 | 30* | 9
CC[N+]1(CC(O)COC2CC(C)CC(C)(C)C2)CCOCC1 (stereo not drawn) | -33 | -5 | 0 | 0 | 29* | 4
CC1CCN(CC(O)COC2CC(C)CC(C)(C)C2)CC1 (stereo not drawn) | -10 | -5 | 2 | 2 | 7 | 17
COc1ccc(CNc2ncnc3cc(Cl)ccc23)cc1OC | -9 | -2 | 11 | 9 | -8 | 2
Cc1cc(NC(=O)COc2ccc(F)c(Cl)c2)no1 | 19* | 11 | 0 | 2 | -9 | -24
COc1cccc(OC)c1C(=O)Nc1ccncc1 | 11 | -6 | 1 | 1 | 2 | 14
Cn1c(=O)c2cc(S(=O)(=O)NC(C(=O)NC3CCCCC3)c3ccccc3)ccc2n(C)c1=O (stereo not drawn) | 8 | -13 | 1 | 0 | -15 | 20
OC(c1ccccc1)(c1ccccc1)C1CCN(CCCOc2ccc(F)cc2)CC1 | -16 | 0 | 4 | 18 | 65* | 10
CC(C)C(C)NC(=O)CN1C(=O)NC2(CCc3ccccc32)C1=O (stereo not drawn) | 14* | -20 | 1 | 0 | -24 | 11
Nc1c(C(=O)CSc2n[nH]c(-c3ccccc3)n2)c(=O)[nH]c(=O)n1C1CC1 | 23* | -1 | 0 | 2 | 3 | 1
COc1ccc(OC)c2c1C(=O)C(Cl)=C(Cl)C2=O | -8 | 3 | 1 | 0 | 61* | 17
CCOC(=O)c1ccc(NC(=S)NCCc2ccc(F)cc2)cc1 | -16 | 28* | 23* | 15 | 16 | -5
Cc1cccc(NC(=O)COC(=O)c2n[nH]c3ccccc23)c1C | 3 | -13 | 9 | 11 | 2 | 11
N/C(=N\OC(=O)c1cccc([N+](=O)[O-])c1)c1cccnc1 | 25* | 10 | 1 | 5 | -3 | -10
Cc1c(C(=O)NCc2ccc3c(c2)OCO3)oc2ccc(S(=O)(=O)N3CCCCC3)cc12 | -27 | 6 | 8 | 15 | 27* | -1
COc1cccc(OC)c1C(=O)NCCOc1cc(C)cc(C)c1 | 1 | 10 | 15* | 3 | -4 | 4
CCCCCC[n+]1c(-c2ccc(Cl)cc2Cl)csc1Nc1ccccc1 | 1 | 6 | 0 | 0 | -10 | 9
CCCCCc1ccc(OCCCC[n+]2cccc(C)c2)c(CCCCC)c1 | -17 | 3 | 0 | 1 | 42* | 16
CCn1c(SC(C)C(=O)OC)nnc1-c1c[nH]c2ccccc12 (stereo not drawn) | -8 | -3 | 4 | 7 | -10 | 10
CCCN1C(=O)/C(=C/C=C2\N(CC)c3ccccc3C2(C)C)SC1=S | 6 | -1 | 4 | 4 | -4 | 14
Cc1ccc(C(=O)N2CCN(c3ccc(NC(=S)NC(=O)Cc4ccccc4)cc3)CC2)cc1 | -9 | 24* | 21* | 4 | 13 | 5
O=c1ccccn1Cc1c(Cl)cccc1Cl | 0 | -6 | 0 | 1 | 11 | 10
O=C(NCc1ccccc1)N1CCOc2ccccc21 | -3 | -3 | 1 | 1 | -4 | 2
SMILES | CHRM4 PAM | CHO-K1 Ca antag | M1 ag parental | CHRM4 agonist | CHRM4 antagonist | M1 PAM parental
Cc1ccc(C(=O)NNC(=S)NC(=O)c2ccc(Cl)cc2)cc1 | -17 | 9 | 102* | 131* | 33* | -19
Cc1ccn2cc(C(=O)N3CCCC(Nc4ccc(F)cc4)C3)nc2c1 (stereo not drawn) | -1 | 0 | 1 | 2 | 12 | -10
COc1cc(C)ccc1OCC(=O)Nc1ccc2c(c1)OCO2 | -3 | 7 | 0 | 0 | -1 | -15
CCN(c1ccc(C)cc1C)S(=O)(=O)c1nnc(NC(=O)c2ccco2)s1 | 1 | 8 | 2 | 6 | -23 | -6
CCC(=O)N(c1nnc(SCC(=O)NN2C(=O)NC3(CCCCC3)C2=O)s1)C1CC1 | 2 | -9 | 1 | 1 | 4 | 2
CCOc1ccccc1NC(=O)C1CC(=O)n2ncnc2N1 (stereo not drawn) | 18 | -9 | 0 | 2 | 28* | 3
Cc1ccc(NC(=O)COC(=O)CCc2nc3ccccc3c(=O)[nH]2)c(Br)c1 | 25* | -11 | 0 | 1 | -13 | -5
CCN(c1ccccc1)S(=O)(=O)c1ccc(Cl)nc1 | 0 | -4 | 0 | 0 | 1 | 17
COc1ccccc1OCCn1c(=S)[nH]c2ccccc21 | 0 | -13 | 1 | 0 | -3 | 15
COc1ccc(OC)c(-c2csc(NC(=O)Cc3ccccc3F)n2)c1 | -20 | -12 | 2 | 0 | 54* | 8
COc1cc(NC(=O)CN(C)S(=O)(=O)c2ccc(C)cc2)cc(OC)c1 | 18* | -7 | 1 | 2 | -8 | 3
OC(C#CCN1CCCC1)(c1ccccc1)c1cccc(F)c1 (stereo not drawn) | -16 | 1 | 0 | 2 | 94* | 6
Cc1ccc(C2(C)NC(=O)N(CC(=O)Nc3cc(S(=O)(=O)N4CCCCC4)ccc3OC(C)C)C2=O)cc1 (stereo not drawn) | -2 | -5 | 1 | 0 | 3 | 21
CCOc1ccc(-c2c(C(=O)N/N=C/c3c[nH]c4ccccc34)nnn2-c2nonc2N)cc1 | -4 | 25* | 1 | 5 | 5 | -23
N#C/C(=C\c1ccc(O)c(O)c1)C(=O)Nc1cccc2ncccc12 | 7 | -5 | 1 | 4 | 8 | 20
